A short description of experiment [1]: NCI Yeast Anticancer Drug Screen. Data for the rad50 strain (AID 155).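 Note: 0% = growth of vehicle-only cultures of the same strain.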 The settings on record: S. cerevisiae rad50 strain growth inhibition, active compounds read high. The procedure, abridged:
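Growth of the mutant yeast was measured after compound exposure and referenced to vehicle-treated cultures.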

The nature of experiment [2]: NCI Yeast Anticancer Drug Screen. Data for the mec2-1 strain (AID 157). Conditions: S. cerevisiae mec2-1 strain, active compounds read high. The method, boiled down:
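Growth inhibition is read against vehicle-treated controls after compound exposure of the mec2-1 yeast strain, which is defective in DNA damage repair or cell cycle control.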

The nature of experiment [3]: NCI Yeast Anticancer Drug Screen. Data for the sgs1 mgt1 strain (AID 161).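 Note: 0% = growth of cultures given vehicle only.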 The settings on record: S. cerevisiae sgs1 mgt1 strain, active compounds read high. The method, boiled down:
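Yeast cells carrying a defined DNA-repair defect were exposed to test compounds. Growth inhibition was measured relative to vehicle-treated controls.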

The nature of experiment [4]: NCI Yeast Anticancer Drug Screen. Data for the cln2 rad14 strain (AID 165).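 Note: 0% = growth equal to vehicle treated cultures.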 Conditions: S. cerevisiae cln2 rad14 strain, active compounds read high. The procedure, abridged:
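Growth inhibition, relative to vehicle-treated controls, is the read-out. The test organism is a yeast strain with defined genetic alterations, cln2 rad14.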

A short description of experiment [5]: NCI Yeast Anticancer Drug Screen. Data for the bub3 strain (AID 167). The settings on record: S. cerevisiae bub3 mutant strain, active compounds read high. The method, boiled down:
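Whole-cell yeast assay. The mutant strain was incubated with compounds, and growth inhibition was determined by comparison with vehicle-treated cells.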

Experiment [6] can be described thus: NCI Yeast Anticancer Drug Screen. Data for the mlh1 rad18 strain (AID 175). Conditions: S. cerevisiae mlh1 rad18 strain growth inhibition, active compounds read high. The method, boiled down:
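Cells of a genetically altered yeast strain, deficient in DNA damage repair, were treated with compound. Their growth was then compared with that of vehicle-treated cultures to give inhibition.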

Setting [7] is: at 5.0 µM (retest, dose inferred, filed as 0.5).
Setting [8] is: at 50.0 µM (retest, dose inferred, filed as 5.0).

The results in this text go back to PubChem BioAssay (NCI).

Structures are written as SMILES. This is part of a sample that, as a whole, favours compounds with a hit. Of some 79,000 tested, about 15% had one in any assay. Values without a mark were called inactive. The source made the active and inactive calls. Cut-off read from the data, not from the text of the source: active = growth inhibition above about 70%; inactive = the rest.

As for `O=S1(=O)CC=C1c1ccccc1`, the growth inhibition in experiment [1] (setting [7]) was 8%; in experiment [1] (setting [8]), 78% (active); in experiment [1] (at 50.0 µM), 96.3% (active); in experiment [2] (setting [7]), 8%; in experiment [2] (setting [8]) it was 92% (active); in experiment [2] (at 50.0 µM) it was 96.5% (active). The growth inhibition in experiment [3] (setting [7]) is 7%; in experiment [3] (setting [8]), 89% (active); in experiment [3] (at 50.0 µM) it was 94.8% (active); in experiment [4] (setting [7]), 5%; in experiment [4] (setting [8]), 61%; in experiment [4] (at 50.0 µM) it was 73.8% (active). In addition, the growth inhibition was 2% in experiment [5] (setting [7]); 84% (active) in experiment [5] (setting [8]); 95.2% (active) in experiment [5] (at 50.0 µM); 2% in experiment [6] (setting [7]); 92% (active) in experiment [6] (setting [8]); 97.7% (active) in experiment [6] (at 50.0 µM).

Consider `O=CC(I)=C(c1ccccc1)c1ccccc1`, for which the growth inhibition in experiment [1] (setting [7]) is 21%; in experiment [1] (setting [8]) it was 21%; in experiment [1] (at 50.0 µM) it was 88.8% (active); in experiment [2] (setting [7]), 13%; in experiment [2] (setting [8]) it was 13%; in experiment [2] (at 50.0 µM), 92.3% (active). Further, the growth inhibition is 9% in experiment [3] (setting [7]); 9% in experiment [3] (setting [8]); 86.4% (active) in experiment [3] (at 50.0 µM); 4% in experiment [4] (setting [7]); 4% in experiment [4] (setting [8]); 89.8% (active) in experiment [4] (at 50.0 µM). Moreover, the growth inhibition was -2% in experiment [5] (setting [7]); -2% in experiment [5] (setting [8]); 89.5% (active) in experiment [5] (at 50.0 µM); 21% in experiment [6] (setting [7]); 21% in experiment [6] (setting [8]); 86.3% (active) in experiment [6] (at 50.0 µM).

On to `CC(CN1CCCCCCC1)C(c1ccccc1)c1ccccc1` (configuration not stated), for which the growth inhibition in experiment [1] (setting [7]) was 2%; in experiment [1] (setting [8]) it was 81% (active); in experiment [1] (at 50.0 µM) it was 66.3%; in experiment [2] (setting [7]), -3%; in experiment [2] (setting [8]) it was 76% (active); in experiment [2] (at 50.0 µM), 61.8%. For the same molecule, the growth inhibition is 7% in experiment [3] (setting [7]); 98% (active) in experiment [3] (setting [8]); 94.1% (active) in experiment [3] (at 50.0 µM); -5% in experiment [4] (setting [7]); 73% (active) in experiment [4] (setting [8]); 96.2% (active) in experiment [4] (at 50.0 µM). Further, the growth inhibition in experiment [5] (setting [7]) was -2%; in experiment [5] (setting [8]), 87% (active); in experiment [5] (at 50.0 µM), 98.5% (active); in experiment [6] (setting [7]) it was -3%; in experiment [6] (setting [8]), 89% (active); in experiment [6] (at 50.0 µM), 86.5% (active).

Consider `O=C(CCCN1CCc2[nH]c3cc(F)ccc3c2C1)c1ccc(F)cc1`, for which the growth inhibition in experiment [1] (setting [7]) was -11%; in experiment [1] (setting [8]) it was 97% (active); in experiment [1] (at 50.0 µM) it was 84.8% (active); in experiment [2] (setting [7]) it was -12%; in experiment [2] (setting [8]), 98% (active); in experiment [2] (at 50.0 µM), 68%. Further, the growth inhibition was -7% in experiment [3] (setting [7]); 98% (active) in experiment [3] (setting [8]); 90% (active) in experiment [3] (at 50.0 µM); -9% in experiment [4] (setting [7]); 94% (active) in experiment [4] (setting [8]); 84.4% (active) in experiment [4] (at 50.0 µM). Also, the growth inhibition in experiment [5] (setting [7]) is -30%; in experiment [5] (setting [8]), 98% (active); in experiment [5] (at 50.0 µM) it was 91.7% (active); in experiment [6] (setting [7]), 12%; in experiment [6] (setting [8]), 99% (active); in experiment [6] (at 50.0 µM) it was 85.6% (active).

As to `CCNc1nc(C(F)(F)F)nc2nc[nH]c12`, the growth inhibition in experiment [1] (setting [7]) is 3%; in experiment [1] (setting [8]) it was -5%; in experiment [1] (at 50.0 µM), 6.15%; in experiment [2] (setting [7]), 1%; in experiment [2] (setting [8]) it was 4%; in experiment [2] (at 50.0 µM) it was -5.75%. Besides, the growth inhibition was -22% in experiment [3] (setting [7]); -5% in experiment [3] (setting [8]); -20.1% in experiment [3] (at 50.0 µM); -5% in experiment [4] (setting [7]); 0% in experiment [4] (setting [8]); 92.7% (active) in experiment [4] (at 50.0 µM). For the same molecule, the growth inhibition was -4% in experiment [5] (setting [7]); -4% in experiment [5] (setting [8]); 3.4% in experiment [5] (at 50.0 µM); -3% in experiment [6] (setting [7]); -9% in experiment [6] (setting [8]); 39.9% in experiment [6] (at 50.0 µM).

For the molecule `CCOc1ccc(N=Nc2ccccc2)cc1`, the growth inhibition in experiment [1] (setting [7]) was -11%; in experiment [1] (setting [8]), -58%; in experiment [1] (at 50.0 µM), 1.8%; in experiment [2] (setting [7]), -25%; in experiment [2] (setting [8]), -35%; in experiment [2] (at 50.0 µM), 37.1%. Further, the growth inhibition was -8% in experiment [3] (setting [7]); -39% in experiment [3] (setting [8]); -19.8% in experiment [3] (at 50.0 µM); 0% in experiment [4] (setting [7]); -27% in experiment [4] (setting [8]); 38% in experiment [4] (at 50.0 µM). For the same molecule, the growth inhibition in experiment [5] (setting [7]) is -13%; in experiment [5] (setting [8]), -39%; in experiment [5] (at 50.0 µM), -12.6%; in experiment [6] (setting [7]), -9%; in experiment [6] (setting [8]), -49%; in experiment [6] (at 50.0 µM), -11.9%.

Regarding `C=Cc1cc(=O)oc2cc(OC)ccc12`, the growth inhibition was 20% in experiment [1] (setting [7]); 98% (active) in experiment [1] (setting [8]); 71.4% (active) in experiment [1] (at 50.0 µM); 22% in experiment [2] (setting [7]); 99% (active) in experiment [2] (setting [8]); 86.2% (active) in experiment [2] (at 50.0 µM). In addition, the growth inhibition was 22% in experiment [3] (setting [7]); 98% (active) in experiment [3] (setting [8]); 61.2% in experiment [3] (at 50.0 µM); 14% in experiment [4] (setting [7]); 99% (active) in experiment [4] (setting [8]); 72.2% (active) in experiment [4] (at 50.0 µM). Moreover, the growth inhibition in experiment [5] (setting [7]) is 14%; in experiment [5] (setting [8]) it was 98% (active); in experiment [5] (at 50.0 µM) it was 93.2% (active); in experiment [6] (setting [7]), 30%; in experiment [6] (setting [8]) it was 98% (active); in experiment [6] (at 50.0 µM) it was 93.8% (active).

For the molecule `COc1ccc2c3c(ccc2c1)NC(C(=O)O)CC3` (configuration not stated), the growth inhibition in experiment [1] (setting [7]) is 0%; in experiment [1] (setting [8]), 82% (active); in experiment [1] (at 50.0 µM), 60.5%; in experiment [2] (setting [7]) it was -11%; in experiment [2] (setting [8]), 56%; in experiment [2] (at 50.0 µM), -15.8%. Moreover, the growth inhibition in experiment [3] (setting [7]) was -2%; in experiment [3] (setting [8]) it was 83% (active); in experiment [3] (at 50.0 µM), 36%; in experiment [4] (setting [7]), -17%; in experiment [4] (setting [8]), 41%; in experiment [4] (at 50.0 µM), 21.3%. Also, the growth inhibition was -6% in experiment [5] (setting [7]); 82% (active) in experiment [5] (setting [8]); 52% in experiment [5] (at 50.0 µM); 3% in experiment [6] (setting [7]); 87% (active) in experiment [6] (setting [8]); 61.1% in experiment [6] (at 50.0 µM).

As to `O=C1C=C(O)c2cc(Br)ccc2C1=O.[Ag]`, the growth inhibition in experiment [1] (setting [7]) is 99% (active); in experiment [1] (setting [8]) it was 99% (active); in experiment [1] (at 50.0 µM), 99.6% (active); in experiment [2] (setting [7]), 100% (active); in experiment [2] (setting [8]), 99% (active); in experiment [2] (at 50.0 µM), 99.5% (active). The growth inhibition in experiment [3] (setting [7]) was 100% (active); in experiment [3] (setting [8]), 99% (active); in experiment [3] (at 50.0 µM), 99.7% (active); in experiment [4] (setting [7]), 99% (active); in experiment [4] (setting [8]) it was 99% (active); in experiment [4] (at 50.0 µM), 99.5% (active). In addition, the growth inhibition in experiment [5] (setting [7]) was 100% (active); in experiment [5] (setting [8]), 99% (active); in experiment [5] (at 50.0 µM), 99.7% (active); in experiment [6] (setting [7]) it was 99% (active); in experiment [6] (setting [8]) it was 99% (active); in experiment [6] (at 50.0 µM) it was 99.1% (active).
